The whole screen tested about 96,000 compounds, of which about 20,000 (21%) were called active. Only a sample is shown. Values without a mark were called inactive.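 The calls were made as follows: active = CYP2C19 inhibition above a set limit at 5 µM in the primary screen (cut at about 50% in these data); inactive = the rest.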
Molecular target: Cytochrome P450 2C19 (Homo sapiens) (UniProt P33261)
Experiment: blockers of cytochrome P450 2C19 activity – biochemical, luminescence, ADME assay, primary screen (AID 778);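 also: plate controls were negative control wells for no effect and 2.5 mM tranylcypromine positive control for full effect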
Conditions: CYP2C19 Supersomes, luciferin-H EGE luminescence, 30 min; at 5 µM; active compounds read high

Sequence of Cytochrome P450 2C19 (Homo sapiens) (P33261 whole entry, looked up): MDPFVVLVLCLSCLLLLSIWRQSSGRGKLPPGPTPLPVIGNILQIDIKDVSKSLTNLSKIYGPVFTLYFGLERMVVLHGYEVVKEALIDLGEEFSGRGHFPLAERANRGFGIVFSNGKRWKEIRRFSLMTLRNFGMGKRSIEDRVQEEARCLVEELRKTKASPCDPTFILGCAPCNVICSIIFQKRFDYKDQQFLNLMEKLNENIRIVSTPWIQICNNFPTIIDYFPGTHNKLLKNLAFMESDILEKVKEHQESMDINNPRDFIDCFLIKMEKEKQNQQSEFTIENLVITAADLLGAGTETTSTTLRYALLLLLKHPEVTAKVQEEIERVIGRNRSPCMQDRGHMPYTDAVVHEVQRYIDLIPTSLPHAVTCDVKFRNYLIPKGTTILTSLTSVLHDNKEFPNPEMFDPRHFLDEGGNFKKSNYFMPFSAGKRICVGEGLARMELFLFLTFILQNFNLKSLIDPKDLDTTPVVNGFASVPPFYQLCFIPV

**Q.** `Cc1nc2ncnn2c(C)c1CCC(=O)N1CCN(C(=O)c2ccco2)CC1` was tested. Which inhibition did it give?
**A.** The inhibition was -9.1%.

**Q.** `CNC(=O)Nc1cc(C(C)(C)C)no1` was tested. Which inhibition did it give?
**A.** The inhibition was 32.3%.

**Q.** Which inhibition does the source give for `Nc1c(-c2cccc(Cl)c2)cnn1-c1cccc([N+](=O)[O-])c1` here?
**A.** Its inhibition is 24%.

**Q.** Which inhibition does the source give for `COc1ccc(N2C(=O)CCC(C(=O)Nc3ccccn3)C2c2ccc(OC)c(OC)c2)cc1` (centres undefined) here?
**A.** Its inhibition is 28.2%.

**Q.** For `CC/C(C)=N/Nc1nc2sc3c(c2c(=O)[nH]1)CC(C)(C)OC3`, which inhibition is on record?
**A.** The inhibition was 36.9%.

**Q.** `CCN1CCN(CCCCOc2ccccc2F)CC1` was tested. Which inhibition did it give?
**A.** Its inhibition is 2.6%.

**Q.** For `O=C(NCC1CCCO1)/C(=C\c1ccco1)NC(=O)c1ccccc1` (centres undefined), which inhibition is on record?
**A.** The inhibition was -11.9%.

**Q.** With `Cc1nc(NC(=O)CCC(=O)O)sc1C(=O)N(C)C` as the molecule, how does the inhibition read?
**A.** The inhibition was -12.7%.

**Q.** How did the inhibition turn out when `CC(=O)Nc1cccc(-c2csc(Nc3cccc(C)n3)n2)c1` was run?
**A.** Its inhibition is 5.7%.

**Q.** `COc1ccc(C)cc1NC(=O)CSc1nc(SC)ns1` was tested. Which inhibition did it give?
**A.** Its inhibition is 35.5%.

**Q.** With `CC(C)C(=O)N1CCN(c2nc(-c3ccccc3)c3c(c2C#N)CC(C)(C)OC3)CC1` as the molecule, how does the inhibition read?
**A.** The inhibition was 95.4% (active).

**Q.** With `O=C(NC(c1ccccc1)c1ccccc1)N1CCN(CCO)CC1` as the molecule, how does the inhibition read?
**A.** Its inhibition is 3.6%.

**Q.** Which inhibition does the source give for `COc1cc(C2CC(=O)N3CN(Cc4ccccc4)CSC3=C2C#N)ccc1OCc1ccccc1` (centres undefined) here?
**A.** The inhibition was 33%.

**Q.** With `O=C(NCc1ccccc1)C1C(=O)N(Cc2ccccc2)C(=O)C1C1(O)CCCC1` (centres undefined) as the molecule, how does the inhibition read?
**A.** The inhibition was 91.9% (active).

**Q.** How did the inhibition turn out when `CS(=O)(=O)N(CC(=O)N1CCN(Cc2ccc3c(c2)OCO3)CC1)c1ccc2c(c1)OCO2` was run?
**A.** The inhibition was -4.8%.

**Q.** How did the inhibition turn out when `COC(=O)c1[nH]c2ccc(Br)cc2c1NC(=O)Oc1ccccc1` was run?
**A.** The inhibition was 7.3%.

**Q.** `COC(=O)c1c(CCl)noc1C(=O)NC(C)C` was tested. Which inhibition did it give?
**A.** The inhibition was 10.5%.

**Q.** With `COc1ccc(C(=O)Nc2ccc(S(=O)(=O)NC(C)C)cc2)cc1` as the molecule, how does the inhibition read?
**A.** Its inhibition is 42.9%.

**Q.** `COc1cc(Cl)c(C)cc1NC(=O)CSc1nnc(-c2cccnc2)n1Cc1ccco1` was tested. Which inhibition did it give?
**A.** Its inhibition is 60.5% (active).

**Q.** `CC12C(=O)N(n3cnnc3)C(=O)C1C1C=CC2C1` (centres undefined) was tested. Which inhibition did it give?
**A.** The inhibition was -13.7%.

**Q.** For `CCCC(=O)Nc1ccccc1N1CCN(C(=O)c2ccccc2)CC1`, which inhibition is on record?
**A.** The inhibition was 33%.

**Q.** `CC(C)=C1SC(N2CCN(c3cccc(C)c3)CC2)=NC1=O` was tested. Which inhibition did it give?
**A.** The inhibition was 6.5%.

**Q.** Which inhibition does the source give for `Fc1ccccc1OCCSc1nc2ccccc2o1` here?
**A.** Its inhibition is 46.8%.

**Q.** Which inhibition does the source give for `O=C(CSc1nnnn1-c1ccc2c(c1)CCC2)Nc1ccc2c(c1)OCCO2` here?
**A.** Its inhibition is -2.7%.

**Q.** For `CO/N=C(/CS(=O)(=O)c1ccc(Br)cc1)c1ccc(OC)cc1`, which inhibition is on record?
**A.** The inhibition was 100% (active).

**Q.** How did the inhibition turn out when `COc1cccc(-n2c(SCC(=O)NC3CCCCC3)nc3n[nH]c(C)c3c2=N)c1` was run?
**A.** Its inhibition is 50.9% (active).

**Q.** Which inhibition does the source give for `COC(=O)c1ccccc1NC(=O)c1cncc(Br)c1` here?
**A.** The inhibition was 30.8%.

**Q.** How did the inhibition turn out when `CC(=O)c1cccc(NC(=O)C2CCCN2S(=O)(=O)c2cccc3nsnc23)c1` (centres undefined) was run?
**A.** The inhibition was 22.5%.

**Q.** `CCCCC(CC)C(=O)Nc1ccc(Cl)cn1` (centres undefined) was tested. Which inhibition did it give?
**A.** The inhibition was 7.2%.

**Q.** With `CC(C)OCCCNc1ncnc2c1[nH]c1ccc(F)cc12` as the molecule, how does the inhibition read?
**A.** The inhibition was 31.8%.

**Q.** For `N#C/C(=C(\O)CCl)c1nnc2n1CCCCC2`, which inhibition is on record?
**A.** The inhibition was 3.5%.

**Q.** How did the inhibition turn out when `CCOC(=O)c1[nH]c(C)c(C(=O)OCC(=O)N2c3ccccc3CC2C)c1C` (centres undefined) was run?
**A.** Its inhibition is 0.9%.

**Q.** How did the inhibition turn out when `COCC(C)N=CC1=C(O)CC(C)(C)CC1=O` (centres undefined) was run?
**A.** Its inhibition is 0.7%.

**Q.** How did the inhibition turn out when `CC(C)(C)NC(=O)Cn1nnc(-c2ccccc2Cl)n1` was run?
**A.** The inhibition was 45%.

**Q.** For `O=C(CSc1nnc(-c2cccnc2)n1Cc1ccco1)c1ccc(Cl)c(Cl)c1`, which inhibition is on record?
**A.** The inhibition was 79.7% (active).

**Q.** How did the inhibition turn out when `CCOc1ccc(-c2nnn(CC(=O)N3CCN(c4ccc(F)cc4)CC3)n2)cc1OCC` was run?
**A.** Its inhibition is 18.2%.

**Q.** For `O=C(OCCO)c1cc(Cl)c(C(=O)OCCO)cc1Cl`, which inhibition is on record?
**A.** Its inhibition is 15.6%.

**Q.** For `CCOc1cc2c(cc1OCC)C(C(=O)O)C(c1ccc(OC)c(O)c1)N(C)C2=O` (centres undefined), which inhibition is on record?
**A.** The inhibition was -11.4%.

**Q.** `N=c1oc2ccccc2cc1C(=O)N/N=C/c1ccccc1` was tested. Which inhibition did it give?
**A.** Its inhibition is 31.7%.

**Q.** How did the inhibition turn out when `Cc1cc(-c2ccccc2)n2nc(C)c(-c3ccccc3)c2n1` was run?
**A.** The inhibition was 30.7%.

**Q.** `O=C(Nc1ccc(Br)cc1)c1cccc(NC(=O)C2C3CC4OC(=O)C2C4C3)c1` (centres undefined) was tested. Which inhibition did it give?
**A.** Its inhibition is 24.6%.

**Q.** For `O=C(C1CCN(S(=O)(=O)c2cnc[nH]2)CC1)N1CCN(Cc2ccc3c(c2)OCO3)CC1`, which inhibition is on record?
**A.** Its inhibition is 11.6%.

**Q.** `O=C(CSc1ncccn1)NC(=O)NCc1ccccc1` was tested. Which inhibition did it give?
**A.** Its inhibition is 13.9%.

**Q.** `CCOc1ccccc1N(CC(=O)Nc1ccccc1C(=O)OC)S(C)(=O)=O` was tested. Which inhibition did it give?
**A.** The inhibition was 14.5%.

**Q.** With `Cc1cccc(OCc2nnc(SCC(=O)N3CCN(C(=O)c4ccco4)CC3)n2C)c1C` as the molecule, how does the inhibition read?
**A.** The inhibition was 1.1%.

**Q.** Which inhibition does the source give for `CCOC(=O)c1c(NC(=O)CCCN2CCOCC2)sc2c1CC(C)(C)OC2` here?
**A.** The inhibition was 9.3%.

**Q.** For `CC1(C)C2CCC1(C)C(OC(=O)CCn1ccnc1)C2` (centres undefined), which inhibition is on record?
**A.** Its inhibition is 99.5% (active).

**Q.** With `COc1ccc(-n2nnnc2SCC(=O)c2ccc(OC)c(OC)c2)cc1` as the molecule, how does the inhibition read?
**A.** The inhibition was 66.5% (active).

**Q.** With `O=C(c1ccccc1Oc1ccccc1)N1CCN(c2ccc(F)cc2)CC1` as the molecule, how does the inhibition read?
**A.** Its inhibition is 87.1% (active).

**Q.** Which inhibition does the source give for `O=C(CCc1ccc(S(=O)(=O)NC2CCCCC2)cc1)NCc1ccccc1` here?
**A.** The inhibition was 63.1% (active).

**Q.** `Cc1ccc(/C=N/NC(=O)Cn2nc(C)c(Br)c2C)o1` was tested. Which inhibition did it give?
**A.** Its inhibition is 50.5% (active).

**Q.** How did the inhibition turn out when `Cc1cccc(C(=O)Nc2ccc(C(=O)/C=C/c3cccs3)cc2)c1` was run?
**A.** The inhibition was -1.9%.

**Q.** How did the inhibition turn out when `CC(Oc1ccc(F)cc1F)C(=O)/C=C/N(C)C` (centres undefined) was run?
**A.** Its inhibition is -6.9%.

**Q.** With `COc1ccccc1CNC(=O)c1ccc(SC)cc1OC` as the molecule, how does the inhibition read?
**A.** Its inhibition is 78.9% (active).

**Q.** Which inhibition does the source give for `Cc1ccc(S(=O)(=O)NCCSC(C)(C)C)cc1` here?
**A.** Its inhibition is 11.6%.

**Q.** `Cc1nc2c(c(=O)n1Cc1ccco1)c1nc3ccccc3nc1n2Cc1ccccc1` was tested. Which inhibition did it give?
**A.** Its inhibition is 3%.

**Q.** How did the inhibition turn out when `O=S(=O)(N/N=C\c1cccn1-c1ccccc1)c1ccc2ccccc2c1` was run?
**A.** The inhibition was 49.7%.

**Q.** For `O=c1c2c(nc3n1CCCCC3)sc1c(O)cccc12`, which inhibition is on record?
**A.** The inhibition was 72.2% (active).

**Q.** For `C/C(=C\C(=O)c1cccnc1)Nc1ccc(C)c(C)c1`, which inhibition is on record?
**A.** Its inhibition is 37.2%.

**Q.** Which inhibition does the source give for `CCCCN(C)C(=O)C1CCN(Cc2ccccn2)CC1` here?
**A.** The inhibition was -6.2%.

**Q.** Which inhibition does the source give for `Cc1cccc2cc(C#N)c(N3CCCC3)nc12` here?
**A.** Its inhibition is 1.4%.

**Q.** How did the inhibition turn out when `CC(NC(=O)c1cc(-c2ccccc2)on1)c1ccccc1` (centres undefined) was run?
**A.** Its inhibition is 13%.

**Q.** For `Cc1cccc(-n2cnc(C(=O)Nc3cccnc3)c2)n1`, which inhibition is on record?
**A.** The inhibition was 57% (active).

**Q.** Which inhibition does the source give for `O=C1CCC(C(=O)Nc2ccc(OC(F)F)cc2)N1` (centres undefined) here?
**A.** The inhibition was 0%.

**Q.** How did the inhibition turn out when `Cn1c(Cc2cccc3ccccc23)nnc1SCC(=O)N1CCN(c2cccc(Cl)c2)CC1` was run?
**A.** Its inhibition is 12%.

**Q.** With `CCn1c(SCC(=O)c2ccc3ccccc3c2)nnc1-c1cccs1` as the molecule, how does the inhibition read?
**A.** Its inhibition is 15.7%.

**Q.** Which inhibition does the source give for `O=C(c1ccc2c(c1)OCCO2)C1CCN(S(=O)(=O)c2cccc(F)c2)CC1` here?
**A.** The inhibition was 35.4%.

**Q.** For `CC(C)OCCCNc1nc2c(c(=O)n(Cc3ccccc3F)c(=O)n2C)n1C`, which inhibition is on record?
**A.** Its inhibition is 42.7%.

**Q.** `O=C(c1ccc(CN2CCOCC2)cc1)N1CCN(c2ccccc2F)CC1` was tested. Which inhibition did it give?
**A.** The inhibition was 9.5%.
